Measured values reported in the OligoGym collection.

The sequences below were run against KCNRG (assay: pooled miR-30 sensor sort-seq; sequence = guide strand). Conditions: shRNA.
Note: reference of the scale not given here.

**Q.** With TATAGCATTCAGTTTTGTCTTC as the sequence, how does the sensor-assay potency score (higher = more potent) read?
**A.** Its sensor-assay potency score (higher = more potent) is 0.0468.

**Q.** TTTGTCTTCAGAAGATACTGTT was tested. Which sensor-assay potency score (higher = more potent) did it give?
**A.** Its sensor-assay potency score (higher = more potent) is -0.101.

**Q.** How did the sensor-assay potency score (higher = more potent) turn out when TAGAAACATACCTGACTCCAGT was run?
**A.** The sensor-assay potency score (higher = more potent) was -0.214.

**Q.** For TTTTATAGAAACATACCTGACT, which sensor-assay potency score (higher = more potent) is on record?
**A.** Its sensor-assay potency score (higher = more potent) is -0.489.

**Q.** For TTCGTGATGAGCACTTCAGGGC, which sensor-assay potency score (higher = more potent) is on record?
**A.** The sensor-assay potency score (higher = more potent) was 0.363.

**Q.** For TTCTAGTGCTGACCAAATGAAA, which sensor-assay potency score (higher = more potent) is on record?
**A.** Its sensor-assay potency score (higher = more potent) is -1.49.

**Q.** For TACTGTTCTAGTGCTGACCAAA, which sensor-assay potency score (higher = more potent) is on record?
**A.** The sensor-assay potency score (higher = more potent) was -1.23.

**Q.** Which sensor-assay potency score (higher = more potent) does the source give for TTTTGGTGTTTCATTCGTGATG here?
**A.** Its sensor-assay potency score (higher = more potent) is -1.02.

**Q.** With TTGTCTTCAGAAGATACTGTTC as the sequence, how does the sensor-assay potency score (higher = more potent) read?
**A.** Its sensor-assay potency score (higher = more potent) is -0.478.

**Q.** With TCTGGTATGATGATAGTCTCTG as the sequence, how does the sensor-assay potency score (higher = more potent) read?
**A.** Its sensor-assay potency score (higher = more potent) is 0.569.

What follows are sequences tested against KCNS2 in the same assay as above. Conditions: shRNA.

**Q.** For TTACACCATAACCATAAGGTGC, which sensor-assay potency score (higher = more potent) is on record?
**A.** Its sensor-assay potency score (higher = more potent) is -1.42.

**Q.** How did the sensor-assay potency score (higher = more potent) turn out when TCGAAGTAGAACTCCCGCTGGA was run?
**A.** The sensor-assay potency score (higher = more potent) was -0.212.

**Q.** For TACTCCTTACACCATAACCATA, which sensor-assay potency score (higher = more potent) is on record?
**A.** Its sensor-assay potency score (higher = more potent) is -1.82.

**Q.** With TTTATGGGCATAATAGTCCCTT as the sequence, how does the sensor-assay potency score (higher = more potent) read?
**A.** The sensor-assay potency score (higher = more potent) was -0.514.

**Q.** Which sensor-assay potency score (higher = more potent) does the source give for TAGAATAGCGTACACGATGGAC here?
**A.** The sensor-assay potency score (higher = more potent) was -0.475.

**Q.** Which sensor-assay potency score (higher = more potent) does the source give for TTAAACTGAGTTCACTTGGTGA here?
**A.** Its sensor-assay potency score (higher = more potent) is -0.682.

**Q.** TAGGGCATTCTTGAAGAACTTG was tested. Which sensor-assay potency score (higher = more potent) did it give?
**A.** Its sensor-assay potency score (higher = more potent) is -0.408.

**Q.** For TGCTCCACGATTTCGAACCTAG, which sensor-assay potency score (higher = more potent) is on record?
**A.** The sensor-assay potency score (higher = more potent) was -0.681.

**Q.** How did the sensor-assay potency score (higher = more potent) turn out when TAGAAATGCAGCACGTAGGGGA was run?
**A.** Its sensor-assay potency score (higher = more potent) is 0.48.

**Q.** How did the sensor-assay potency score (higher = more potent) turn out when TAGTCCCTTAAATTGACCGAAG was run?
**A.** Its sensor-assay potency score (higher = more potent) is -1.33.

**Q.** TTCTTTGTAGCTGTATTTCAAA was tested. Which sensor-assay potency score (higher = more potent) did it give?
**A.** The sensor-assay potency score (higher = more potent) was -1.

**Q.** With TTTAAACTGAGTTCACTTGGTG as the sequence, how does the sensor-assay potency score (higher = more potent) read?
**A.** The sensor-assay potency score (higher = more potent) was 0.664.

Each sequence was assayed against KCTD3 in the same assay as above. Conditions: shRNA.

**Q.** TGTAGTACAGTCAACAGCCTGG was tested. Which sensor-assay potency score (higher = more potent) did it give?
**A.** Its sensor-assay potency score (higher = more potent) is 0.267.

**Q.** Which sensor-assay potency score (higher = more potent) does the source give for TAGTTATAGGAACAACATCTTG here?
**A.** The sensor-assay potency score (higher = more potent) was -1.48.

**Q.** Which sensor-assay potency score (higher = more potent) does the source give for TTTGAGTAGCTCTTCTTCGGTT here?
**A.** The sensor-assay potency score (higher = more potent) was -0.151.

**Q.** For AGGAACAACATCTTGAACCTGC, which sensor-assay potency score (higher = more potent) is on record?
**A.** The sensor-assay potency score (higher = more potent) was -0.641.

**Q.** With TTATCTTTCATTCGCAAGGGGA as the sequence, how does the sensor-assay potency score (higher = more potent) read?
**A.** Its sensor-assay potency score (higher = more potent) is -0.381.

**Q.** How did the sensor-assay potency score (higher = more potent) turn out when TTGAGTAGCTCTTCTTCGGTTG was run?
**A.** Its sensor-assay potency score (higher = more potent) is -0.328.

**Q.** How did the sensor-assay potency score (higher = more potent) turn out when TTGTAGTACAGTCAACAGCCTG was run?
**A.** Its sensor-assay potency score (higher = more potent) is -1.16.

**Q.** Which sensor-assay potency score (higher = more potent) does the source give for TATCAATAAATATAGCACCAGT here?
**A.** The sensor-assay potency score (higher = more potent) was -0.952.

**Q.** With TTGCATTTAAAGCTACTCGTTC as the sequence, how does the sensor-assay potency score (higher = more potent) read?
**A.** The sensor-assay potency score (higher = more potent) was -0.407.

**Q.** Which sensor-assay potency score (higher = more potent) does the source give for TGATTCTGTAACACACAGCAAA here?
**A.** The sensor-assay potency score (higher = more potent) was -1.06.

**Q.** For TTTAAATTTACAATTACCCTAT, which sensor-assay potency score (higher = more potent) is on record?
**A.** The sensor-assay potency score (higher = more potent) was 0.0082.

The sequences below were run against KDELR1 in the same assay as above. Conditions: shRNA.

**Q.** ATCGTAAGTAGCTTTGAACTTG was tested. Which sensor-assay potency score (higher = more potent) did it give?
**A.** The sensor-assay potency score (higher = more potent) was -0.446.

**Q.** How did the sensor-assay potency score (higher = more potent) turn out when TTGCTCACCATGAACAGCTGCG was run?
**A.** Its sensor-assay potency score (higher = more potent) is -0.0886.

**Q.** For TTGAGCAGTAGCAAGATGATGG, which sensor-assay potency score (higher = more potent) is on record?
**A.** Its sensor-assay potency score (higher = more potent) is -0.401.

**Q.** How did the sensor-assay potency score (higher = more potent) turn out when AGGAACTCCACTCTGAACGTGT was run?
**A.** Its sensor-assay potency score (higher = more potent) is -0.99.

**Q.** Which sensor-assay potency score (higher = more potent) does the source give for TAAATCAACCAGACCGTGGTGA here?
**A.** The sensor-assay potency score (higher = more potent) was 0.82.

**Q.** For TTGAAGAGATAGAGCGTGCGGT, which sensor-assay potency score (higher = more potent) is on record?
**A.** Its sensor-assay potency score (higher = more potent) is -0.25.

**Q.** Which sensor-assay potency score (higher = more potent) does the source give for TAGAGTGAGATGTAGTTGGTGA here?
**A.** The sensor-assay potency score (higher = more potent) was 0.498.
